Reference: the supplement of paper PMC9694430

How the values were obtained:
Assay in all cases: thermal shift delta Tm vs DMSO control; higher = stronger stabilization (binding)
Conditions in all cases: 12.5 µM; protein concentration 2 µM
LOC_OS02G45750-cb003 = test system: LOC_OS02G45750-cb003
Outline: (§1)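 Rice kinase domain constructs were expressed in E. coli, purified, and tested by differential scanning fluorimetry with compound added in DMSO. Each well of a 96-well plate held 19.5 μl of 2 μM kinase in 100 mM potassium phosphate pH 7.5, 150 mM NaCl, 10% glycerol and 5 × SYPRO Orange, and fluorescence was read from 25°C to 95°C at 0.05°C/s. The melting temperature shift is the mean of triplicates, taken against protein with DMSO alone after Boltzmann fitting.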

LOC_OS02G54510-cb004 = test system: LOC_OS02G54510-cb004
Outline: as §1

LOC_OS03G04050-cb001 = test system: LOC_OS03G04050-cb001
Outline: as §1

LOC_OS03G12390-cb001 = test system: LOC_OS03G12390-cb001
Outline: as §1

LOC_OS03G27990-cb004 = test system: LOC_OS03G27990-cb004
Outline: as §1

LOC_OS03G50450-cb001 = test system: LOC_OS03G50450-cb001
Outline: as §1

LOC_OS03G50810-cb003 = test system: LOC_OS03G50810-cb003
Outline: as §1

LOC_OS04G35114-cb001 = test system: LOC_OS04G35114-cb001
Outline: as §1

LOC_OS04G38480-cb003 = test system: T1, LOC_OS04G38480-cb003
T1 sequence (whole entry): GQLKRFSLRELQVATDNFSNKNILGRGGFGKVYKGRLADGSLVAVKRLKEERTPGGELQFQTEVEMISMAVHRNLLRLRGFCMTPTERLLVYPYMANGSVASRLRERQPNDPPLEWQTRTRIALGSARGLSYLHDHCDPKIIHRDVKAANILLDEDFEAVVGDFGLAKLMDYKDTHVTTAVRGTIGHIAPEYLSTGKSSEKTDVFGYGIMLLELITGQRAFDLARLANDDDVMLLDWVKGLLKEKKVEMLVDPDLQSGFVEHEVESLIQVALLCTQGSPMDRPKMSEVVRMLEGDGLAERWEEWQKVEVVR
Outline: as §1

LOC_OS04G41100-cb001 = test system: T2, LOC_OS04G41100-cb001
T2 sequence (whole entry): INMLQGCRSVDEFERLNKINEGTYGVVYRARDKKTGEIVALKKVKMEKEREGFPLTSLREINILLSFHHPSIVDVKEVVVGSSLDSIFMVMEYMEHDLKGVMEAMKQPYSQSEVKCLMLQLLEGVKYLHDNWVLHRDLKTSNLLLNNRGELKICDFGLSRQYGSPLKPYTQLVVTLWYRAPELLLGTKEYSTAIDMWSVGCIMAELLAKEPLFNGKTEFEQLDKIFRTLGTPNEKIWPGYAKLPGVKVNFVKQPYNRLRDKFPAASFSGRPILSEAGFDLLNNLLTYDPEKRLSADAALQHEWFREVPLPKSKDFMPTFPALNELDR
Outline: as §1

LOC_OS04G57630-cb004 = test system: LOC_OS04G57630-cb004
Outline: as §1

LOC_OS05G07850-cb002 = test system: LOC_OS05G07850-cb002
Outline: as §1

LOC_OS05G16824-cb004 = test system: LOC_OS05G16824-cb004
Outline: as §1

LOC_OS05G28520-cb001 = test system: LOC_OS05G28520-cb001
Outline: as §1

LOC_OS05G30820-cb001 = test system: LOC_OS05G30820-cb001
Outline: as §1

LOC_OS05G43570-cb004 = test system: LOC_OS05G43570-cb004
Outline: as §1

LOC_OS06G16330-cb003 = test system: LOC_OS06G16330-cb003
Outline: as §1

LOC_OS06G22820-cb001 = test system: T3, LOC_OS06G22820-cb001
T3 sequence (whole entry): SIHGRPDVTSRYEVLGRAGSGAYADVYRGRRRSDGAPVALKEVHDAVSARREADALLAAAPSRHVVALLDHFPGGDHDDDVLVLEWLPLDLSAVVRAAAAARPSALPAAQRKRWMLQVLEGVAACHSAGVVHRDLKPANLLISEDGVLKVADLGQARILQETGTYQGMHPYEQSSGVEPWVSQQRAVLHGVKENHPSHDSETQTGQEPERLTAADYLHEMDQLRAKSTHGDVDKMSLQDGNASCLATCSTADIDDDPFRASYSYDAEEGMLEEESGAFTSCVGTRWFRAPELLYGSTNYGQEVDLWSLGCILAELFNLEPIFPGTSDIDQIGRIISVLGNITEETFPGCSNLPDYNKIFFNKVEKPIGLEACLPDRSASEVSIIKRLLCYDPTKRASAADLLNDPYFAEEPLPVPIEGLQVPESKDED
Outline: as §1

LOC_OS07G06570-cb004 = test system: LOC_OS07G06570-cb004
Outline: as §1

LOC_OS07G07230-cb001 = test system: LOC_OS07G07230-cb001
Outline: as §1

Sequence of LOC_OS06G16330-cb003 (as listed by the source): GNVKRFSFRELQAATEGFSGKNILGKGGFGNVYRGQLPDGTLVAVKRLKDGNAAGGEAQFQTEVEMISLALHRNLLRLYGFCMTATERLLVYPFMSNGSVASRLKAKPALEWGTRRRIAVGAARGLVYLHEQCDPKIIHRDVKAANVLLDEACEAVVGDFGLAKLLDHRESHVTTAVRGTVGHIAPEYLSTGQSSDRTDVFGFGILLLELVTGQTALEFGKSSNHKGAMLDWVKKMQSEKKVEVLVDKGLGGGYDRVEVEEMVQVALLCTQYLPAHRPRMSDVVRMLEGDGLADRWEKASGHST

| SMILES | thermal shift delta Tm (LOC_OS02G45750-cb003) [°C] | thermal shift delta Tm (LOC_OS02G54510-cb004) [°C] | thermal shift delta Tm (LOC_OS03G04050-cb001) [°C] | thermal shift delta Tm (LOC_OS03G12390-cb001) [°C] | thermal shift delta Tm (LOC_OS03G27990-cb004) [°C] | thermal shift delta Tm (LOC_OS03G50450-cb001) [°C] | thermal shift delta Tm (LOC_OS03G50810-cb003) [°C] | thermal shift delta Tm (LOC_OS04G35114-cb001) [°C] | thermal shift delta Tm (LOC_OS04G38480-cb003) [°C] | thermal shift delta Tm (LOC_OS04G41100-cb001) [°C] | thermal shift delta Tm (LOC_OS04G57630-cb004) [°C] | thermal shift delta Tm (LOC_OS05G07850-cb002) [°C] | thermal shift delta Tm (LOC_OS05G16824-cb004) [°C] | thermal shift delta Tm (LOC_OS05G28520-cb001) [°C] | thermal shift delta Tm (LOC_OS05G30820-cb001) [°C] | thermal shift delta Tm (LOC_OS05G43570-cb004) [°C] | thermal shift delta Tm (LOC_OS06G16330-cb003) [°C] | thermal shift delta Tm (LOC_OS06G22820-cb001) [°C] | thermal shift delta Tm (LOC_OS07G06570-cb004) [°C] | thermal shift delta Tm (LOC_OS07G07230-cb001) [°C] |
| --- | --- | --- | --- | --- | --- | --- | --- | --- | --- | --- | --- | --- | --- | --- | --- | --- | --- | --- | --- | --- |
| O=C(Nc1cccc(C(F)(F)F)c1)c1cccc2cc(Oc3cc(CO)ncn3)ccc12 | 0.82 | 0.52 | 0.59 | -0.09 | 0.52 | 0.11 | 0.03 | 0.55 | 1.4 | 0.37 | 0.45 | -0.21 | -4.53 | 0.52 | 0.8 | 0.31 | -0.18 | 0.78 | 0.98 | 0.86 |
| N#Cc1c(Oc2ccc(F)c(NC(=O)Cc3cccc(C(F)(F)F)c3)c2)ccc2nc(NC(=O)C3CC3)sc12 | 1.08 | 0.54 | 0.5 | 0.15 | 0.31 | 0.4 | 0.5 | 0.45 | 1.92 | 0.42 | 0.09 | 0.32 | -2.82 | 0.59 | 0.49 | 0.4 | 0.5 | 0.74 | 1.21 | 0.32 |
| Oc1cc(CNC(=S)/C=C/c2cc(O)c(O)c(Br)c2)cc(O)c1O | 0.11 | -0.88 | 0.71 | 0.57 | 0.49 | 0.42 | 0.39 | -1.08 | 0 | -0.03 | 0.49 | -1.85 | -0.73 | 0.47 | 0.99 | 1.46 | 0.61 | 2.08 | 3.05 | 0.45 |
| CNc1nc(Nc2cn(C(C)(C)C#N)nc2C)ncc1C(F)(F)F | 0.99 | 0.1 | 0.32 | 0.28 | 0.39 | 0.78 | 0.62 | 1.36 | 1.34 | 0.22 | 0.21 | 3.12 | 1.76 | 0.47 | 0.36 | 0.56 | 0.81 | 0.4 | 0.68 | -0.13 |
| OC(c1cc(-c2ccc(Cl)cc2)nc2ccccc12)C1CCCCN1 (configuration not stated) [Vacquinol-1] | 1.11 | -0.34 | 0.42 | 0.39 | 0.57 | 1.11 | 0.65 | 0.88 | 1.95 | 0.59 | 0.38 | 3.49 | 1.23 | 0.66 | 0.43 | 0.64 | 0.55 | 0.46 | 0.14 | -0.36 |
| Cc1cc(C)c(/C=C2\C(=O)Nc3ccccc32)[nH]1 [Semaxanib (SU5416)] | 0 | 0.58 | 0.69 | 4.53 | 1.72 | 2.32 | 2.91 | 6.57 | 2.87 | 0.32 | 0.62 | 6.49 | 8.99 | 0.65 | 0.48 | 0.37 | 6.54 | 0.6 | 1.4 | -0.2 |
| Cn1sc(=O)n(Cc2ccccc2)c1=O | -1.04 | -2 | -0.78 | -3.39 | -9.72 | -0.11 | -3.78 | 0.63 | 1.35 | 0.43 | -1.01 | -2.47 | 4.99 | 1.84 | 0.45 | 0.04 | – | 0.72 | 0.43 | -0.42 |
| CN(C)S(=O)(=O)c1ccc2c(c1)/C(=C/c1cc3c([nH]1)CCCC3)C(=O)N2 | 0 | 1.15 | 0.65 | 0.26 | 0.61 | 0.97 | 0 | 0 | 6.35 | 0.43 | 1.35 | 7.38 | -3.8 | 1.28 | 1.28 | 0.71 | – | 1.01 | 1.01 | 0.86 |
| O=C(NC[C@H](O)CO)c1ccncc1Nc1ccc(I)cc1F | 0.45 | 0.09 | 0.21 | -0.04 | 0.19 | 0.42 | 0.09 | 0.79 | 0 | 0.62 | 0.16 | 0.04 | -2.59 | -0.04 | 0.65 | 0.08 | -0.12 | 0.62 | 0.95 | 0.62 |
| CCN1CCN(Cc2ccc(Nc3ncc(F)c(-c4cc(F)c5nc(C)n(C(C)C)c5c4)n3)nc2)CC1 | 3.28 | 0.25 | 0.17 | 1.39 | 0.47 | 0.16 | 2.97 | 2.79 | 1.91 | 5.62 | 1.35 | 12.6 | 3.33 | 0.73 | 0.2 | 0.41 | 6.17 | 0.41 | 1.14 | 0.37 |
| Cc1[nH]c(/C=C2\C(=O)Nc3ccccc32)c(C)c1CCC(=O)O [Orantinib (TSU-68, SU6668)] | 0 | 2.74 | 0.04 | 9.53 | 0.65 | 5.03 | 0 | 8.78 | 4.57 | 0.53 | 0.84 | 9.92 | 0 | 0.62 | 1.03 | 0.68 | – | 0.6 | 1.28 | 0.28 |
